Screening results (PubChem BioAssay)
Only some compounds are listed: those with a hit (about 3.2% of all), similar ones and a draw of the others.
CBFb RUNX1 block – CBF-beta/RUNX1 interaction disruption; Q01196+Q13951; 230,000 tested, under 10 active; AlphaScreen CBFb-His/RUNX1-biotin binding, biochemical; Potency, µM (highest dose often 59.8 µM), for the others: at the top dose activity, negative = inhibition, most hits filed as inhibitors; further: % of control where 0% means no effect
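Interaction loss through any mechanism counts as activity. Pre-formed complex of His-CBF-beta and biotin-RUNX1 (30 nM apiece) is incubated with compound 15 min, then with 50 ng nickel and 50 ng streptavidin beads for 90 min before AlphaScreen detection.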
Lamin A splicing – changes lamin A minigene splicing in HeLa cells; actives 0.01% (n = 200,000); Potency, µM (series often up to 46.1 µM), inactives show top-dose ratio change, negative = inhibition, usual class: inhibitors; HeLa LMNA splicing GFP/RFP minigene ratio, 48 h; active means well fitted inhibition curve with a large enough effect in the signal ratio, with a control signal flat, not every such curve was filed as active; inconclusive means small, poorly fitted or top-dose-only effect, or effect the other way, or a change in a side signal; the % refers to the signal ratio; further: potency means the concentration at half of the fitted maximal effect; on the % scale 0 is the no-effect control and ±100 the full control effect
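S3 HeLa cells stably expressing lamin A-EGFP splicing minigene plus DsRed2, 600 cells/well, 48 h compound exposure at 37C. Laser-scanning cytometry; analysed as GFP (500-530 nm)/RFP (575-640 nm) total intensity ratio; 0.5% DMSO vehicle.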
Tau FP inhib – blocks human tau fibril formation measured by polarization. AID 1468. actives 0.39% (n = 280,000). Potency, µM (series often up to 57.7 µM), for the others: at the top dose activity, negative = inhibition, actives largely listed as inhibitors. P10636. K18 P301L tau heparin fibrillization, Alexa594 FP, 6 h; further: potency means the concentration at half of the fitted maximal effect; on the % scale 0 is the no-effect control and ±100 the full control effect; nearly all actives have a fitted effect of over 55% in size
Target sequence (P10636 561-689 P618L limits assumed): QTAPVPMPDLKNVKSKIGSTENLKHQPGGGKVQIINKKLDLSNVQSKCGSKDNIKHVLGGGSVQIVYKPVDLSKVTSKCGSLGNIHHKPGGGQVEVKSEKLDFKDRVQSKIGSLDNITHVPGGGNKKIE
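Read-out: fluorescence polarization of Alexa 594-labeled tau (0.24 uM), 555 nm excitation, 632 nm emission. Mixtures held 15 uM unlabeled K18 P301L, compound and 20 uM heparin, pH 7 acetate buffer, incubated 6 hr at 37 C.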
JMJD2E inh – JMJD2E (human) inhibition. JMJD2E catalytic domain, FDH-coupled NADH fluorescence (FDH is formaldehyde dehydrogenase). actives 1.6% (n = 230,000). B2RXH2. Potency, µM (highest dose often 57.1 µM), for inactives: at the highest dose activity change, negative = inhibition, hits mostly inhibitors; active means well fitted inhibition curve with a large enough effect, not every such curve was filed as active; inconclusive means small, poorly fitted or top-dose-only effect, or another doubt; inactive means no such curve, though single readings can be large or run the other way;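 further: potency means the concentration at half of the fitted maximal effect; 0% = wells with enzyme and -100% = buffer wells without enzyme; nearly all actives have a fitted effect of over 50% in size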
Target sequence (B2RXH2 1-337 limits assumed): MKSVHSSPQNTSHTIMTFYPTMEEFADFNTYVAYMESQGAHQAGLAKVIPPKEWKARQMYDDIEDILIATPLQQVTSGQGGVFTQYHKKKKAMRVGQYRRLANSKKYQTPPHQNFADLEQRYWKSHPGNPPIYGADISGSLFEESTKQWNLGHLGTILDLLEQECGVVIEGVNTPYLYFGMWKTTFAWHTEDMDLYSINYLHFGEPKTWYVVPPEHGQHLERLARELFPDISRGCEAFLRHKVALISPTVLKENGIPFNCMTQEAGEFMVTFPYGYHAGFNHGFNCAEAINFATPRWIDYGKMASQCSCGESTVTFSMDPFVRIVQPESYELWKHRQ
Tau fluor cs – counter-screen for tau fibril formation inhibitors; tau K18 P301L Alexa594 fluorescence, heparin fibrillization; Potency, µM (top dose mostly 57.7 µM), for the others: top-dose activity change, negative = decrease; actives 0.93% (n = 280,000); further: potency means the concentration at half of the fitted maximal effect; on the % scale 0 is the no-effect control and ±100 the full control effect; nearly all actives have a fitted effect of over 55% in size
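Human K18 P301L tau (15 uM unlabeled plus 0.24 uM Alexa 594-labeled, final) in 100 mM sodium acetate pH 7 was mixed with compound and 20 uM heparin and incubated 6 hr at 37 C.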
Tau fibril ThT – blocks human tau fibril formation measured by thioflavin T; recombinant tau K18 P301L, heparin-induced fibrillization, ThT fluorescence; Potency, µM (top dose mostly 57.4 µM), for inactives: top-dose activity, negative = inhibition, actives largely listed as inhibitors; actives 2.1% (n = 270,000); AID 1460; further: potency means the concentration at half of the fitted maximal effect; on the % scale 0 is the no-effect control and ±100 the full control effect; nearly all actives have a fitted effect of over 55% in size
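ThT emission at 510 nm, taken 1 hr after adding 30 uM dye, quantifies aggregates formed when 20 uM heparin acts on human tau K18 P301L for 6 hr at 37 C.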
Numbers without * were called inactive; ? = inconclusive; / = no result given; ! = not active in a repeat; [ ] = dose if it differs, or a comment. Unless noted, the call rests on the fitted dose curve; in most records, active means well fitted curve in the direction sought with a large enough effect; inconclusive means small, poorly fitted or top-dose-only effect, or another doubt; inactive means no such curve, though single readings can be large; an effect the other way counts as inactive or inconclusive.

SMILES	CBFb RUNX1 block	Lamin A splicing	Tau FP inhib	JMJD2E inh	Tau fluor cs	Tau fibril ThT
CN(C)c1ccc(/C=C2/C(=O)NC(=O)N(Cc3ccco3)C2=O)cc1	?	-21%	-18%	-30%	-12%	?
C=CCn1c(O)c(C(C)=Nc2ccc(N(C)C)cc2)c(=O)[nH]c1=O	-4%	?	-3%	?	?	18µM*
O=c1cc(-c2ccc(O)cc2)oc2c([C@H]3O[C@@H](CO)[C@@H](O)[C@@H](O)[C@@H]3O)c(O)cc(O)c12	-5%[21.7 µM]	-10%	/	-28%[25.5 µM]	/	/
CCN(CC)C(=O)N[C@@H]1C[C@H]2c3cccc4[nH]cc(c34)C[C@@H]2N(C)C1	-4%[21.7 µM]	?	/	5%[25.5 µM]	/	/
C[Se]C[C@H](N)C(=O)O	-3%	?	-7%	18µM*	-18%	?
COc1ccc(-c2nc3ccccc3c(=O)o2)cc1	4%	?	1%	25µM*	-15%	?
FC(F)=C(F)CCSc1ncn[nH]1	0%	?	6%	4.5µM*	10%	5%
COc1ccccc1C(=O)Nc1ccc2nc(SCC(=O)N3CCCc4ccccc43)sc2c1	/	3%[46 µM]	?	/	-24%	-10%
CC(C)=O	2%[21.7 µM]	?	/	/	/	/
COc1ccc(Cn2c(O)c(/C=N/NC(=O)c3ccccc3O)c(=O)[nH]c2=O)cc1	2%	?	2%	2%	?	22µM*
COC(=O)C1=Nc2ccccc2/C1=C\c1c(O)n(-c2ccc(Br)cc2)c(=O)[nH]c1=O	18%	?	10%	4%	1%	-3%
CC(C)N1C(=O)/C(=C/C=C/c2ccco2)C(=O)N(Cc2ccco2)C1=O	?	?	?	-28%	-30%	28µM*
O=C(CSc1ncnc2c1nnn2-c1ccc(F)cc1)NCC1CCCO1 (stereo not given)	-3%	5%	0%	0%	-8%	?
Cn1c(SCc2nc3cc(C(=O)O)ccc3c(=O)[nH]2)nnc1C(F)(F)F	14%	16%[46 µM]	6%	?	1%	-4%
O=C(O)Cc1cccnc1C(=O)O	22%	/	-10%	1.6µM*	-8%	?
N#CC(C#N)=Cc1cc(O)c(O)c(O)c1	-5%	?	22µM*!	2µM*	?	13µM*!
O=[N+]([O-])c1ccc(N2CCCC2)c2ccncc12	-14%	/	0%	1%	-10%	13µM*
COc1ccc(Cn2c(O)c(/C=N/NC(=O)c3ccncc3)c(=O)[nH]c2=O)cc1	?	/	-8%	7.9µM*	-13%	?
Cc1cnc2c(C(=O)O)c(Cl)ccc2c1	16%	/	/	/	/	/
COc1ccc(/C=C2/C(=O)N(Cc3ccco3)C(=O)N(C(C)C)C2=O)cc1	?	13%	?	?	-12%	18µM*
Cc1ccc(-n2c(O)c(/C=N/NC(=O)c3ccncc3)c(=O)[nH]c2=O)cc1C	?	-1%	1%	22µM*	-8%	?
OC12ONC(c3ccccn3)C1N1CCC2CC1 (stereo not given)	-10%	3%	?	-23%	-12%	13µM*
COc1ccccc1-n1c(O)c(C=NCc2ccc3c(c2)OCO3)c(=O)[nH]c1=O	9%	1%	1%	-21%	-3%	-5%
Cc1cccc(-n2nc(C)c(C(=O)N3CCN(c4ccccc4)CC3)c2-n2cccc2)c1	/	/	7%	/	-20%	?
